Results taken from ChEMBL document CHEMBL1961873, “Compounds: GSK PKIS; Assays: Nanosyn kinase panel” (2012).

What follows are compounds tested against Casein kinase I isoform alpha (Homo sapiens) (UniProt P48729). Details: at 0.1 µM.
Casein kinase I isoform alpha (Homo sapiens), sequence (P48729 2-337 limits assumed): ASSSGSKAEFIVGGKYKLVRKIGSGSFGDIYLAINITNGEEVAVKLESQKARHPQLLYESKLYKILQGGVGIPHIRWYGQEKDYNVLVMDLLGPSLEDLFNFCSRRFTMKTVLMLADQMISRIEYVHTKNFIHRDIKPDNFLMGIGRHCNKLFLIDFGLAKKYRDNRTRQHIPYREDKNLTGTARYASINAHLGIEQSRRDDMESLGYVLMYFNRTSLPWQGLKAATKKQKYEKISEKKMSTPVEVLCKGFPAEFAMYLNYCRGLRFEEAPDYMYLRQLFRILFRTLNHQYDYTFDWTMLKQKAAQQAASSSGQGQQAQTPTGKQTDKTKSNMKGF

Going from `Clc1ccc(CNc2nccc(-c3cnn4ncccc34)n2)cc1` to `FC(F)(F)c1cccc(Nc2nccc(-c3cnn4nc(-c5ccccc5)ccc34)n2)c1`, the inhibition falls from 2.75% to -0.33%.

Compared with `CN(c1ccc(NC(=O)Nc2c(Cl)cccc2Cl)cc1)c1ccnc(Nc2cccc(CS(C)(=O)=O)c2)n1`, `O=C(Nc1ccc(Oc2ccc3[nH]c(NC(=O)c4ccccc4)nc3c2)cc1)Nc1cc(C(F)(F)F)ccc1F` is higher in inhibition: 1.15% for the first, 3.86% for the second.

First: Cc1ccc(NC(=O)c2ccoc2)cc1-c1ccc(C(=O)NCC2CC2)cc1
Second: Cc1ccc(C(=O)NC(C)C)cc1-c1ccc(C(=O)NCC2CC2)cc1
The inhibition of the first is higher: 1.36% for the first, -3.83% for the second.

Going from `CN(C)c1ccc2c(c1)/C(=C/Nc1ccc(S(N)(=O)=O)cc1)C(=O)N2` to `C/C(Nc1ccc(S(N)(=O)=O)cc1)=C1/C(=O)Nc2ccccc21`, the inhibition rises from 1.06% to 2.64%.

Going from `COc1cc(N2CCN(C(C)C)CC2)ccc1Nc1nc(Nc2ccc(F)cc2C(=O)NC[C@@H](O)CO)c2cc[nH]c2n1` to `COc1cc(C)c(N(C)C(=O)CN(C)C)cc1Nc1nc(Nc2cccc(F)c2C(N)=O)c2cc[nH]c2n1`, the inhibition falls from 4.46% to -0.71%.

Compared with `Nc1nccc(-c2c(-c3ccc(F)cc3)ncn2C2CCC(O)CC2)n1` (stereo not drawn), `NC(=O)c1ccc(Oc2nccc(-c3c(-c4ccc(F)cc4)ncn3C3CCNCC3)n2)cc1` is lower in inhibition: 62.4% for the first, 5.63% for the second.

First: N#Cc1ccc(Oc2nccc(-c3c(-c4ccc(F)cc4)ncn3C3CCNCC3)n2)cc1
Second: Fc1ccc(-c2ncn(C3CCNCC3)c2-c2ccnc(Oc3ccc(F)c(F)c3)n2)cc1
The inhibition of the first is higher: 4.15% for the first, 4.09% for the second.

Going from `C[C@@H](Oc1cc(-n2cnc3ccc(OCC4CCN(C)CC4)cc32)sc1C(N)=O)c1ccccc1Cl` to `COc1cc2ncn(-c3cc(OCc4ccccc4C(F)(F)F)c(C(C)=O)s3)c2cc1OC`, the inhibition falls from 5.44% to 3.35%.

First: Fc1ccc(-c2c(-c3ccncc3)nc3n2CCS3)cc1
Second: Fc1ccc(-c2ncn(C3CCNCC3)c2-c2ccnc(Oc3ccc4c(c3)OCO4)n2)cc1
The inhibition of the first is lower: 2.51% for the first, 6.52% for the second.

Compared with `O=C(Nc1n[nH]c2cc(-c3cc(F)ccc3F)ccc12)C1CC1`, `COc1ccc(-c2ccc3c(NC(=O)C4CC4)n[nH]c3n2)cc1` is higher in inhibition: 0.79% for the first, 6.34% for the second.

Compared with `CCS(=O)(=O)c1ccc(OC)c(Nc2ncc(-c3ccccc3Cl)o2)c1`, `COc1cc(Nc2ncc(-c3ccccc3)o2)cc(OC)c1OC` is lower in inhibition: 0.11% for the first, -0.72% for the second.

First: O=C(Nc1n[nH]c2nc(-c3ccco3)ccc12)C1CC1
Second: NC(=O)Cc1ccccc1Oc1nccc(-c2c(-c3ccc(F)cc3)ncn2C2CCNCC2)n1
The inhibition of the first is lower: 0.06% for the first, 9.09% for the second.

Going from `NS(=O)(=O)c1ccc(Nc2cc(-c3ccc(O)c(F)c3)n[nH]2)cc1` to `NS(=O)(=O)c1ccc(N/N=C2\C(=O)Nc3ccc(-c4cnco4)cc32)cc1`, the inhibition rises from -2.61% to 0.46%.

Compared with `O=C1Nc2ccccc2/C1=C/Nc1ccc(-n2cncn2)cc1`, `NS(=O)(=O)c1ccc(N/N=C2\C(=O)Nc3ccc(C(=O)NCCCn4ccnc4)cc32)cc1` is higher in inhibition: 3.79% for the first, 3.95% for the second.

First: COc1cc(Nc2ncc3c(C)nc(-c4cccc(Oc5ccccc5)c4)n3n2)cc(OC)c1OC
Second: COc1cc(Nc2ncc3c(C)nc(-c4cccc(C(F)(F)F)c4)n3n2)cc(OC)c1OC
The inhibition of the first is lower: 6.15% for the first, 7.78% for the second.

Compared with `c1ccc(-c2n[nH]cc2-c2ccnc(-c3ccc(OCCN4CCOCC4)cc3)c2)nc1`, `Fc1ccc(-c2ncn(C3CCNCC3)c2-c2ccnc(Oc3ccc(Oc4ccccc4)cc3)n2)cc1` is higher in inhibition: 0.38% for the first, 10.7% for the second.

Compared with `CCc1cccc(CC)c1/C=C/c1cncc(C(=O)NC)c1`, `COc1cccc(-n2cnc3c(N/N=C/c4ccncc4)ncnc32)c1` is lower in inhibition: 2.53% for the first, 0.17% for the second.

Each compound was assayed against Casein kinase I isoform alpha (Homo sapiens) (UniProt P48729). Details: at 1 µM.

Going from `Clc1ccc(CNc2nccc(-c3cnn4ncccc34)n2)cc1` to `FC(F)(F)c1cccc(Nc2nccc(-c3cnn4nc(-c5ccccc5)ccc34)n2)c1`, the inhibition falls from 16.9% to 1.52%.

Going from `CN(c1ccc(NC(=O)Nc2c(Cl)cccc2Cl)cc1)c1ccnc(Nc2cccc(CS(C)(=O)=O)c2)n1` to `O=C(Nc1ccc(Oc2ccc3[nH]c(NC(=O)c4ccccc4)nc3c2)cc1)Nc1cc(C(F)(F)F)ccc1F`, the inhibition rises from 1.15% to 3.79%.

Going from `Cc1ccc(NC(=O)c2ccoc2)cc1-c1ccc(C(=O)NCC2CC2)cc1` to `Cc1ccc(C(=O)NC(C)C)cc1-c1ccc(C(=O)NCC2CC2)cc1`, the inhibition falls from 1.47% to -5.5%.

Compared with `CN(C)c1ccc2c(c1)/C(=C/Nc1ccc(S(N)(=O)=O)cc1)C(=O)N2`, `C/C(Nc1ccc(S(N)(=O)=O)cc1)=C1/C(=O)Nc2ccccc21` is higher in inhibition: 2.88% for the first, 8.53% for the second.

Compared with `COc1cc(N2CCN(C(C)C)CC2)ccc1Nc1nc(Nc2ccc(F)cc2C(=O)NC[C@@H](O)CO)c2cc[nH]c2n1`, `COc1cc(C)c(N(C)C(=O)CN(C)C)cc1Nc1nc(Nc2cccc(F)c2C(N)=O)c2cc[nH]c2n1` is lower in inhibition: 12.9% for the first, 6% for the second.

Compared with `Nc1nccc(-c2c(-c3ccc(F)cc3)ncn2C2CCC(O)CC2)n1` (stereo not drawn), `NC(=O)c1ccc(Oc2nccc(-c3c(-c4ccc(F)cc4)ncn3C3CCNCC3)n2)cc1` is lower in inhibition: 90.1% for the first, 30.3% for the second.

First: N#Cc1ccc(Oc2nccc(-c3c(-c4ccc(F)cc4)ncn3C3CCNCC3)n2)cc1
Second: Fc1ccc(-c2ncn(C3CCNCC3)c2-c2ccnc(Oc3ccc(F)c(F)c3)n2)cc1
The inhibition of the first is lower: 10.1% for the first, 15.4% for the second.

Going from `C[C@@H](Oc1cc(-n2cnc3ccc(OCC4CCN(C)CC4)cc32)sc1C(N)=O)c1ccccc1Cl` to `COc1cc2ncn(-c3cc(OCc4ccccc4C(F)(F)F)c(C(C)=O)s3)c2cc1OC`, the inhibition falls from 6.37% to 2.73%.

Compared with `Fc1ccc(-c2c(-c3ccncc3)nc3n2CCS3)cc1`, `Fc1ccc(-c2ncn(C3CCNCC3)c2-c2ccnc(Oc3ccc4c(c3)OCO4)n2)cc1` is higher in inhibition: 4.21% for the first, 31% for the second.

First: O=C(Nc1n[nH]c2cc(-c3cc(F)ccc3F)ccc12)C1CC1
Second: COc1ccc(-c2ccc3c(NC(=O)C4CC4)n[nH]c3n2)cc1
The inhibition of the first is higher: 1.31% for the first, 0.42% for the second.

Going from `CCS(=O)(=O)c1ccc(OC)c(Nc2ncc(-c3ccccc3Cl)o2)c1` to `COc1cc(Nc2ncc(-c3ccccc3)o2)cc(OC)c1OC`, the inhibition falls from 3.37% to 1.29%.

Going from `O=C(Nc1n[nH]c2nc(-c3ccco3)ccc12)C1CC1` to `NC(=O)Cc1ccccc1Oc1nccc(-c2c(-c3ccc(F)cc3)ncn2C2CCNCC2)n1`, the inhibition rises from 3.38% to 12.9%.

First: NS(=O)(=O)c1ccc(Nc2cc(-c3ccc(O)c(F)c3)n[nH]2)cc1
Second: NS(=O)(=O)c1ccc(N/N=C2\C(=O)Nc3ccc(-c4cnco4)cc32)cc1
The inhibition of the first is higher: 4.49% for the first, 3.06% for the second.

Compared with `O=C1Nc2ccccc2/C1=C/Nc1ccc(-n2cncn2)cc1`, `NS(=O)(=O)c1ccc(N/N=C2\C(=O)Nc3ccc(C(=O)NCCCn4ccnc4)cc32)cc1` is lower in inhibition: 10.3% for the first, 6.05% for the second.

Going from `COc1cc(Nc2ncc3c(C)nc(-c4cccc(Oc5ccccc5)c4)n3n2)cc(OC)c1OC` to `COc1cc(Nc2ncc3c(C)nc(-c4cccc(C(F)(F)F)c4)n3n2)cc(OC)c1OC`, the inhibition rises from 3.63% to 6.02%.

First: c1ccc(-c2n[nH]cc2-c2ccnc(-c3ccc(OCCN4CCOCC4)cc3)c2)nc1
Second: Fc1ccc(-c2ncn(C3CCNCC3)c2-c2ccnc(Oc3ccc(Oc4ccccc4)cc3)n2)cc1
The inhibition of the first is lower: 1.39% for the first, 49.6% for the second.

Compared with `CCc1cccc(CC)c1/C=C/c1cncc(C(=O)NC)c1`, `COc1cccc(-n2cnc3c(N/N=C/c4ccncc4)ncnc32)c1` is lower in inhibition: 6.21% for the first, 0.8% for the second.
